Results reported in PubChem BioAssay (EPA / NIEHS).
Values joined by “and” are separate entries in the source; they are usually repeats but may differ in a detail not shown here. Equal entries are not always repeated. Results filed as inconclusive are left out. Where a structure was tested more than once in an assay, its records may differ in their call. Active and inactive are the calls of the source. The calls were made as follows, unless noted: active = hit-call score of the fitted dose curve at least 0.9, where 1 is the maximum; inactive = score below 0.9.

Assays:
[1] = target: Retinoic acid receptor RXR-alpha (Homo sapiens) (UniProt P19793); assay: OT_NURR1_NURR1RXRa_0480: Odyssey Thera (OT) 8-hour HEK293T Protein Complementation Assay for Nurr1/retinoid X receptor (RXR) (AID 2283385; active = hit-call score of the fitted dose curve at least 0.9, where 1 is the maximum)
Retinoic acid receptor RXR-alpha (Homo sapiens), sequence (P19793 whole entry, looked up, the tested form may be a part): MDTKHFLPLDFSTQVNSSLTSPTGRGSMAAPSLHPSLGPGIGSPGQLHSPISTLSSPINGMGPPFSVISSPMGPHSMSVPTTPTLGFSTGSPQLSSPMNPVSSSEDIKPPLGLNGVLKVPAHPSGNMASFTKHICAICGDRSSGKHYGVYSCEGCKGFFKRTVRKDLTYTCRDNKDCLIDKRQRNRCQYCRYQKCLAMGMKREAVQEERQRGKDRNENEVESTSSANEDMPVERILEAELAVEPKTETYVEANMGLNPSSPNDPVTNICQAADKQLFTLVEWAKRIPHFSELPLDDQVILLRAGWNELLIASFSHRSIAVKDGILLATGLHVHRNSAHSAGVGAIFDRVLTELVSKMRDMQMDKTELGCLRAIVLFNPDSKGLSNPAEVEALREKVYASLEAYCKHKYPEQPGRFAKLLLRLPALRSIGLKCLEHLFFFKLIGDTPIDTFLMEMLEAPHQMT
In short: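 Compounds are applied to HEK293T cells carrying Nurr1 and RXRα linked to reporter fragments. After 8 h, fluorescence intensity reports heterodimer formation, with DMSO as baseline.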

[2] = target: Retinoic acid receptor RXR-alpha (Homo sapiens) (UniProt P19793); assay: OT_NURR1_NURR1RXRa_1440: Odyssey Thera (OT) 24-hour HEK293T Protein Complementation Assay for Nurr1/retinoid X receptor (RXR) (AID 2283386; active = hit-call score of the fitted dose curve at least 0.9, where 1 is the maximum)
In short: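 Measured as fluorescence from a reconstituted split reporter, this 24 h HEK293T complementation assay scores compound-induced gain of Nurr1/RXRα association relative to DMSO.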

[3] = target: Peroxisome proliferator-activated receptor gamma (Homo sapiens) (UniProt P37231); assay: OT_PPARg_PPARgSRC1_0480: Odyssey Thera (OT) 8-hour Protein-Complementation Assay for Peroxisome Proliferator-activated Receptor Gamma / SRC-1 Co-activator (AID 2283387; active = hit-call score of the fitted dose curve at least 0.9, where 1 is the maximum;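 also: nuclear to cytoplasmic split Venus YFP fluorescence ratio reporting PPARg SRC-1 interaction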)
Peroxisome proliferator-activated receptor gamma (Homo sapiens), sequence (P37231 whole entry, looked up, the tested form may be a part): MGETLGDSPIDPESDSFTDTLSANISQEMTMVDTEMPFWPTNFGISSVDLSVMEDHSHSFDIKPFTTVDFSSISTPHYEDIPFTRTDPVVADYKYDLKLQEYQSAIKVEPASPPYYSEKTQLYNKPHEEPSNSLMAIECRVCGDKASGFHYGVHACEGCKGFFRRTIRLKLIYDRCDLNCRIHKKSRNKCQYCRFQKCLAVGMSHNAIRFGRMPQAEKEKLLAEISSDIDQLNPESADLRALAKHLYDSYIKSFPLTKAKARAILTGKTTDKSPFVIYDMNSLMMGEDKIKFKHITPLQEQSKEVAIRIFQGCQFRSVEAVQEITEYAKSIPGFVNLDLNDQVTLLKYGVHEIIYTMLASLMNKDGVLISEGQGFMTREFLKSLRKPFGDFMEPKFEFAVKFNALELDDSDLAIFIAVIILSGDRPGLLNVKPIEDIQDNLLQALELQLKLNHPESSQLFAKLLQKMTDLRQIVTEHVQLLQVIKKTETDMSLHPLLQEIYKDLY
In short: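 Split-YFP (IFP1/IFP2) PPARg/SRC-1 reporter, HEK293T, 37 °C, 5% CO2; 8 h compound; formaldehyde fix + Draq5; high-content imaging, N/C ratio, ≥350 cells/image, positive direction vs DMSO.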

[4] = target: Peroxisome proliferator-activated receptor gamma (Homo sapiens) (UniProt P37231); assay: OT_PPARg_PPARgSRC1_1440: Odyssey Thera (OT) 24-hour Protein-Complementation Assay for Peroxisome Proliferator-activated Receptor Gamma/ SRC-1 Co-activator (AID 2283388; active = hit-call score of the fitted dose curve at least 0.9, where 1 is the maximum;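 also: nuclear to cytoplasmic ratio of reconstituted Venus YFP fluorescence in fixed imaged cells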)
In short: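 Protein-fragment complementation between PPARg and coactivator SRC-1 was measured by fluorescence imaging in transiently transfected HEK293T cells after 24 h treatment. Signal was quantified as N/C ratio in the 488 nm channel, with DMSO as negative control.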

[5] = read-out: Tumor necrosis factor receptor superfamily member 6 (Homo sapiens) (UniProt P25445); assay: LTEA_HepaRG_FAS: Life Technologies and Expression Analysis (LTEA) Assay for Fas cell surface death receptor (FAS) using HepaRG (AID 2283447); conditions: mRNA level, 48 h; actives raise or lower the signal
In short: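 FAS transcript level was measured by TaqMan qRT-PCR against three housekeeping genes after 48 h chemical exposure. Cells were HepaRG, 0.5% DMSO vehicle, with a top concentration of 100 uM and half-log dilutions over eight points, in duplicate.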

[6] = read-out: Fatty acid synthase (Homo sapiens) (UniProt P49327); assay: LTEA_HepaRG_FASN: Life Technologies and Expression Analysis (LTEA) Assay for Fatty Acid Synthase (FASN) using HepaRG (AID 2283448); conditions: mRNA level, 48 h; actives raise or lower the signal;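 as to AC50: differentiated human HepaRG liver cells in serum-free induction medium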
In short: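 Transcript-level assay: HepaRG liver cells are treated for 48 h across an eight-point range topping at 100 uM, and FASN mRNA, normalized to three housekeeping genes, is compared with DMSO controls in both directions.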

[7] = read-out: Cyclin D2 (CCND2), CCND2 (gene 894); assay: LTEA_HepaRG_CCND2: Life Technologies and Expression Analysis (LTEA) Assay for Cyclin D2 (CCND2) using HepaRG (AID 2283449); conditions: mRNA level, 48 h; actives raise or lower the signal
In short: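 Read-out is CCND2 mRNA level measured by qRT-PCR in human HepaRG liver cells and normalised to three housekeeping genes. Chemicals were applied for 48 h at up to 100 uM, with gain or loss fitted relative to 0.5% DMSO.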

[8] = read-out: Cyclin Dependent Kinase Inhibitor 1A (CDKN1A), CDKN1A (gene 1026); assay: LTEA_HepaRG_CDKN1A: Life Technologies and Expression Analysis (LTEA) Assay for Cyclin Dependent Kinase Inhibitor 1A (CDKN1A) using HepaRG (AID 2283450); conditions: mRNA level, 48 h; actives raise or lower the signal
In short: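 Read-out is CDKN1A mRNA by TaqMan qRT-PCR, normalized to three housekeeping genes and fitted in both directions against the DMSO baseline. Human HepaRG cells were treated 48 h with test chemicals up to 100 uM in half-log steps, 0.5% DMSO.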

[9] = read-out: Cyclin D1 (CCND1), CCND1 (gene 595); assay: LTEA_HepaRG_CCND1: Life Technologies and Expression Analysis (LTEA) Assay for Cyclin D1 (CCND1) using HepaRG (AID 2283451); conditions: mRNA level, 48 h; actives raise or lower the signal;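 as to AC50: differentiated human HepaRG liver cells in serum-free induction medium; TaqMan qRT-PCR transcript level normalised to ACTB GAPDH and POLR2A housekeeping genes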
In short: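 HepaRG plated 48 h, medium switched to serum-free induction medium, chemicals added in duplicate (top 100 uM, half-log steps, 0.5% DMSO) for 48 h, cells lysed, RNA measured by TaqMan qRT-PCR.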

[10] = read-out: catalase (CAT), CAT (gene 847); assay: LTEA_HepaRG_CAT: Life Technologies and Expression Analysis (LTEA) Assay for catalase (CAT) using HepaRG (AID 2283452); conditions: mRNA level, 48 h; actives raise or lower the signal;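 as to AC50: TaqMan qRT-PCR signal normalized to ACTB GAPDH and POLR2A housekeeping genes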
In short: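 Expression of CAT was quantified by TaqMan qRT-PCR with ACTB/GAPDH/POLR2A normalization after 48 h chemical exposure of HepaRG. Eight-point half-log series, top 100 uM, in 0.5% DMSO; gain or loss fitted against vehicle.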

[11] = CEETOX_H295R_11DCORT: CeeTox H295R High-throughput Steroidogenesis Assay for 11-Deoxycortisol (11DCORT) (AID 2283432); conditions: actives raise or lower the signal;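 as to AC50: human adrenal H295R cells prestimulated with 10 µM forskolin for 48 h; 11-deoxycortisol secreted into the medium measured by LC-MS/MS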
In short: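 Steroidogenesis in human H295R cells: 48 h chemical exposure after forskolin priming, 11-deoxycortisol measured by LC-MS/MS.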

[12] = CEETOX_H295R_OHPREG: CeeTox H295R High-throughput Steroidogenesis Assay for OH-Pregnenolone (OHPREG) (AID 2283434); conditions: actives raise or lower the signal
In short: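 Hormone levels in spent medium were measured by tandem mass spectrometry following liquid-liquid extraction. Cells (H295R) had been forskolin-stimulated (10 uM, 48 h) before a 48 h chemical exposure at 0.1% DMSO, with activity fitted in both directions against DMSO.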

[13] = CEETOX_H295R_OHPROG: CeeTox H295R High-throughput Steroidogenesis Assay for OH-Progesterone (OHPROG) (AID 2283435); conditions: actives raise or lower the signal;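 as to AC50: 17alpha-hydroxyprogesterone secreted into medium measured by HPLC-MS/MS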
In short: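 Secreted 17alpha-hydroxyprogesterone is read by tandem MS from media of forskolin-primed H295R cells dosed with chemical for 48 h. Activity is fitted in both directions against DMSO baseline; cytotoxic concentrations are re-tested diluted.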

[14] = CEETOX_H295R_CORTIC: CeeTox H295R High-throughput Steroidogenesis Assay for Corticosterone (CORTIC) (AID 2283437); conditions: actives raise or lower the signal;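 also: corticosterone secreted into medium quantified by mass spectrometry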
In short: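 Corticosterone secreted into medium is measured by reverse-phase HPLC with tandem MS following liquid-liquid extraction. Cells are forskolin-stimulated (10 uM, 48 h) before 48 h test exposure; activity fitted in both directions against DMSO.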

[15] = CEETOX_H295R_CORTISOL: CeeTox H295R High-throughput Steroidogenesis Assay for Cortisol (AID 2283438); conditions: actives raise or lower the signal;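 also: cortisol secreted into medium quantified by LC-MS/MS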
In short: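 Human adrenocortical H295R cells (passage ≤10) received test chemicals for 48 h after forskolin priming. Secreted cortisol was measured by LC-MS/MS.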

[16] = CEETOX_H295R_DOC: CeeTox H295R High-throughput Steroidogenesis Assay for DOC (AID 2283439); conditions: actives raise or lower the signal
In short: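 Secreted DOC was quantified from H295R media by HPLC-MS/MS after 48 h chemical exposure following 48 h forskolin (10 uM) prestimulation. Values were fitted in both directions relative to DMSO, the negative control and baseline.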

[17] = CEETOX_H295R_ESTRADIOL: CeeTox H295R High-throughput Steroidogenesis Assay for Estradiol (AID 2283440); conditions: actives raise or lower the signal;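 also: estradiol secreted into medium quantified by LC-MS/MS after dansyl derivatisation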
In short: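 Estradiol secreted into the medium was measured by tandem mass spectrometry after liquid-liquid extraction and dansylation. Human H295R cells had been forskolin-primed (10 uM, 48 h) before a 48 h chemical exposure with 0.1% DMSO.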

[18] = CEETOX_H295R_ESTRONE: CeeTox H295R High-throughput Steroidogenesis Assay for Estrone (AID 2283441); conditions: actives raise or lower the signal;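 also: estrone secreted into medium measured by LC-MS/MS after dansyl derivatization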;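 as to AC50: human adrenal H295R cells prestimulated with forskolin for two days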
In short: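 H295R cells; 48 h forskolin (10 uM) prestimulation; 48 h compound exposure, 0.1% DMSO final. Medium estrone: MTBE extraction, dansyl derivatization, HPLC-MS/MS. Bidirectional fit vs DMSO.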

[19] = CEETOX_H295R_PROG: CeeTox H295R High-throughput Steroidogenesis Assay for Progesterone (PROG) (AID 2283442); conditions: actives raise or lower the signal;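 also: human H295R adrenal cells primed with 10 µM forskolin before dosing; progesterone secreted into medium by H295R cells measured by HPLC-MS/MS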
In short: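 Steps: seed H295R cells and let them adhere overnight; prime 48 h with 10 uM forskolin; dose with compound in DMSO at 0.1% final for 48 h; extract medium steroids with MTBE; measure progesterone by LC-MS/MS. MTT viability was run in the same wells.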

Measured: AC50

Fatty acid synthase (Homo sapiens), sequence (P49327 whole entry, looked up): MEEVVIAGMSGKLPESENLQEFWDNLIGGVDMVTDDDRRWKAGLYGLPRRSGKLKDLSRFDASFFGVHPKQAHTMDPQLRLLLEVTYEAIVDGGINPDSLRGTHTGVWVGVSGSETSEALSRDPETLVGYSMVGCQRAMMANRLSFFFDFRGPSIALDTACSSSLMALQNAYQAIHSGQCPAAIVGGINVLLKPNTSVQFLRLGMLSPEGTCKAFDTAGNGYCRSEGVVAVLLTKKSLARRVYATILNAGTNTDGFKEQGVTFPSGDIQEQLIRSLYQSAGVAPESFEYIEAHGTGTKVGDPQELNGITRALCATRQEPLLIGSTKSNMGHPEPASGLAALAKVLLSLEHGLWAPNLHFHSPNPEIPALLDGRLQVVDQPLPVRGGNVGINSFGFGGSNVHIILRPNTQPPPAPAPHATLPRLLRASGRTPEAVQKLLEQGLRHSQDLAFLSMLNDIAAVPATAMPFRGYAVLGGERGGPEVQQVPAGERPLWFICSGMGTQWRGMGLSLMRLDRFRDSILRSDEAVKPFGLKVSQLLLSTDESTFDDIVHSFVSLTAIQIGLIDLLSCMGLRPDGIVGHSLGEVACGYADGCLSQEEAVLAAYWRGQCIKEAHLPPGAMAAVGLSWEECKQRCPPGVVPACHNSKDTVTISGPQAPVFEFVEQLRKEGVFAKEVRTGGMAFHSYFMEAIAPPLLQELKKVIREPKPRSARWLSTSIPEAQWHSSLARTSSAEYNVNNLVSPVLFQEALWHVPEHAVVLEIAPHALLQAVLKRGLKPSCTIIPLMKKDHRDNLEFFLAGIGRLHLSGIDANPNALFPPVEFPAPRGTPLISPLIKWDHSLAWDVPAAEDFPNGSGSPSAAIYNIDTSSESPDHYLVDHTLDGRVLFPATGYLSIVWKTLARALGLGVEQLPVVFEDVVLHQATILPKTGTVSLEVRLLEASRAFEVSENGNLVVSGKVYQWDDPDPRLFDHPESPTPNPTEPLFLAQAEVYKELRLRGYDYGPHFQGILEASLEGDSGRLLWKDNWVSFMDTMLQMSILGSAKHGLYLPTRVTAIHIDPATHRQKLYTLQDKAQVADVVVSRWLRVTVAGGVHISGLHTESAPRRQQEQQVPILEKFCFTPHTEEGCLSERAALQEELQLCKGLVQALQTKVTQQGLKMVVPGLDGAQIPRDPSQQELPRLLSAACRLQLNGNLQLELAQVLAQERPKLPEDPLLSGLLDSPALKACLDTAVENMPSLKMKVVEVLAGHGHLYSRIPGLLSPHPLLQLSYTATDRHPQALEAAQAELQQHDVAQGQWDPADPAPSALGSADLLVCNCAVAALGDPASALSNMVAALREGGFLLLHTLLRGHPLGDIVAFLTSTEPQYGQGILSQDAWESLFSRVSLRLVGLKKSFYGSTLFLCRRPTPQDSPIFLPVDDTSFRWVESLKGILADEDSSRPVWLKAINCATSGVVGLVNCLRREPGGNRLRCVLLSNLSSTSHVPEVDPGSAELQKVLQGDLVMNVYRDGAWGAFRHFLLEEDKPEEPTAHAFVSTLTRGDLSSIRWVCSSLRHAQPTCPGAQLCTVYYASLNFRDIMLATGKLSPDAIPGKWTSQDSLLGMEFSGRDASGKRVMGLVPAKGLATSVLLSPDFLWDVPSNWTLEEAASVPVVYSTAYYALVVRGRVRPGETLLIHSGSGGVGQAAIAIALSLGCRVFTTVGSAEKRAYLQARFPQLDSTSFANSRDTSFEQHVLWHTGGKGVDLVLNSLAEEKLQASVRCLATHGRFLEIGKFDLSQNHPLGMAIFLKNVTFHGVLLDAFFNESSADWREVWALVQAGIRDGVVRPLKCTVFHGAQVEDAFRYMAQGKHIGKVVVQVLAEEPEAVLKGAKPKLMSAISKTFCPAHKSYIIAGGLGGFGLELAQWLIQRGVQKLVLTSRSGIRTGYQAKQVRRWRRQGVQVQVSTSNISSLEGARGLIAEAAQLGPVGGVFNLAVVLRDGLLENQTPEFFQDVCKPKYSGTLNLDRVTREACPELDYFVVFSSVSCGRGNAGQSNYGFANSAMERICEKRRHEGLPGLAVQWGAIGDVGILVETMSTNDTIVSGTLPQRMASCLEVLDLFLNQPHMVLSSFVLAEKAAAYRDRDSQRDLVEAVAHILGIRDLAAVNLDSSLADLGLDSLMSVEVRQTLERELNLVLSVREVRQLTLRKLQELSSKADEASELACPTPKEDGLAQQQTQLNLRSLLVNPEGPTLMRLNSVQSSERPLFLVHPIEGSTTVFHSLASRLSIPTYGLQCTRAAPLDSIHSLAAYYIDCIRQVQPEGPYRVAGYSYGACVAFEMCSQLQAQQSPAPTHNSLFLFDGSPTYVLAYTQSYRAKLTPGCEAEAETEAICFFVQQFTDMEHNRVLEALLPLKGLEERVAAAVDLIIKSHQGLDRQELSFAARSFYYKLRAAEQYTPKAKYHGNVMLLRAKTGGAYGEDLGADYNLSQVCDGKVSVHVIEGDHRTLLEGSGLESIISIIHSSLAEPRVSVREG

COC(=O)C=C(C)OP(=O)(OC)OC
inactive: [1] | [2] | [3] | [4] | [5] | [6] | [7] | [8] | [9] | [10]

COC(=O)c1ccccc1C(=O)OC
inactive: [2] | [3] | [4] | [5] | [6] | [7] | [8] | [9] | [10]

C=CC1(C)OC(=O)N(c2cc(Cl)cc(Cl)c2)C1=O (configuration not stated)
inactive: [1] | [2] | [3] | [4] | [12] | [14] | [15] | [17] | [18] | [5] | [6] | [7] | [8] | [9] | [10]
active: [11] 25.6 µM | [13] 22.6 µM | [16] 11.3 µM | [19] 17.5 µM

CCOP(=S)(OCC)SCn1c(=O)oc2cc(Cl)ccc21
inactive: [2] | [3] | [11] | [13] | [15] | [5] | [6] | [7] | [8] | [9] | [10]
active: [12] 5 µM | [14] 1.14 µM | [16] 1.36 µM | [17] 1.23 µM | [18] 1.62 µM | [19] 3.23 µM

COP(N)(=O)SC (configuration not stated)
inactive: [2] | [3] | [4] | [5] | [6] | [7] | [8] | [9] | [10]

CO/C=C(/C(=O)OC)c1ccccc1Oc1cc(Oc2ccccc2C#N)ncn1
inactive: [3] | [4] | [7] | [9]
active: [5] 78.4 µM and 82.9 µM and 81.6 µM | [6] 90.5 µM and 91.3 µM and 91 µM | [8] 79.5 µM and 78.9 µM | [9] 12.6 µM | [10] 75.5 µM and 69.5 µM and 74.7 µM

Cc1ccc(-c2c(Cl)nc(C#N)n2S(=O)(=O)N(C)C)cc1
active: [6] 9 µM | [7] 0.00629 µM | [10] 7.28 µM
inactive: [2] | [3] | [4] | [5] | [8] | [9]
